# Results filed as inconclusive are left out. Entries that show only a call come without a potency. Calls of active or inactive are those of the source. Calls follow the shape of the dose curve; as a rule, active = well fitted cell-killing curve with a large enough effect in the repeat runs; inconclusive = weak or mixed curves; inactive = flat fitted curve, though single readings scatter.
# Assay: qHTS RealTime-Glo MT Cell Viability Assay in HepG2 cells - 16 hour (AID 1224885); also: nearly all actives have a fitted effect of over 50% in size
# Conditions: RealTime-Glo luminescence; series mostly up to 76.8 µM
# Source text: U.S. Tox21 Program National Center for Advancing Translational Sciences [NCATS] NIH Chemical Genomics Center [NCGC] U.S. Environmental Protection Agency [EPA] National Institutes of Environmental Health Sciences [NIEHS] National Toxicology Program [NTP] U.S. Food and Drug Administration [FDA] Tox21 Assay Overview: Measure of cell viability is critical in the cell-base assay. Analysis of cell viability is necessary for the characterization of cell responses to cytotoxic drugs and environmental stress. A RealTime-Glo MT Cell Viability Assay to monitor cell viability in real time of continues cell culture during 40 hours of compound treatment was used to screen Tox21 10K library compounds in HepG2 cells. The RealTime-Glo MT Cell Viability Assay is a nonlytic, homogeneous, bioluminescent method to measure cell viability in real time using a simple, plate-based method. The assay involves adding NanoLuc luciferase and a cell-permeant prosubstrate to cells in culture. Viable cells reduce the proprietary prosubstrate to generate a substrate for NanoLuc luciferase. This substrate diffuses from cells into the surrounding culture medium, where it is rapidly used by the NanoLuc Enzyme to produce a luminescent signal. The signal correlates with the number of viable cells, making the assay well suited for cytotoxicity studies.
# Tox21 Assay Protocol Summary: The mixture of HepG2 cell suspension and reagents were dispensed at 600cells/6 ul/well in 1536-well tissue culture treated black solid bottom plates using a Multidrop dispenser. After the assay plates were incubated at a 37 C/5% CO2 incubator for 5 hours, 23 nL of compounds dissolved in DMSO, positive and negative controls was transferred to the assay plate by a pintool work station. The plates were incubated at 37 C for 40 hours. The luminescence intensity were measured at 0h, 8h, 16h, 24h, 32h and 40h time points using ViewLux plate reader during compound treatment.
# Potency is read from the fitted curve at half-maximal effect.
Structure (SMILES),Potency,"activity change, negative = cytotoxic"
Cc1c(C(=O)O)cccc1[N+](=O)[O-],inactive,
CCC(=O)OCCc1ccccc1,inactive,
O=C(Oc1ccccc1)c1cccc(C(=O)Oc2ccccc2)c1,inactive,
NC(=O)c1nc(-c2cccc(-c3cc(F)ccc3OCC(F)(F)C(F)(F)F)c2)n[nH]1,inactive,
Clc1ccc(C(Cn2ccnc2)OCc2c(Cl)cccc2Cl)c(Cl)c1 (stereo not given),inactive,
COc1ccccc1OCCNCC(O)COc1cccc2[nH]c3ccccc3c12 (stereo not given),23.9 µM (active),
C=C(C)C(=O)OCCC[Si](Cl)(Cl)Cl,inactive,
Cc1cccc(C)n1,inactive,
O=CC1CC1,inactive,
CCCCNc1c(C(=O)OCC)c(C)nc2c1cnn2CC,inactive,
COc1nccnc1CC(C)C,inactive,
NCCCCCCNCCCCCCN,inactive,
COc1ccccc1C=O,inactive,
CCc1c(C(=O)O)c(=O)cnn1-c1ccc(Cl)cc1,inactive,
CC(=O)OC1CCCCC1,inactive,
C#CC(O)CCC (stereo not given),inactive,
CCCCCCCC(=O)OCC,inactive,
Oc1ccc(-c2ccc(O)cc2)cc1,inactive,
CC1CNCC(C)O1 (stereo not given),inactive,
Cc1cn[nH]c1,inactive,

Structure (SMILES),Potency,"activity change, negative = cytotoxic"
CC(C)(C)CC(C)(C)c1ccccc1O,inactive,
CCC(C)c1cc([N+](=O)[O-])cc([N+](=O)[O-])c1OC(=O)OC(C)C (stereo not given),49 µM (active),
CC(C)c1ccccc1N,inactive,
CCCCCCCC/C=C\CCCCCCCC(=O)N(C)CC(=O)O,inactive,
NC(=O)c1ccccc1N,inactive,
OCCCCl,inactive,
Oc1ccc(-c2ccccc2)c(Cl)c1,inactive,
CCCCCCCCCCCCN(CCO)CCO,48.8 µM (active),
O=Cc1ccc(F)cc1,inactive,
ClC/C=C\CCl,inactive,
O=C1NCCN1CCN1CCC(c2cn(-c3ccc(F)cc3)c3ccc(Cl)cc23)CC1,23.9 µM (active),
CC1CCCCN1CCCOC(=O)c1ccc(OC2CCCCC2)cc1 (stereo not given),inactive,
CCN1CCN(c2cc(-c3ccc(F)cc3)c3c(n2)CCCCCC3)CC1,,-4% [at 15.8 µM] (inactive)
O=C(O)CC(=O)O,inactive,
CCCCCCCCCCCCCc1ccccc1,inactive,
OCCCc1cccnc1,inactive,
CCc1ccc(C)nc1,inactive,
Oc1cc2ccccc2cc1O,inactive,
CO[C@H]1C=CO[C@@]2(C)Oc3c(C)c(O)c4c(O)c(cc(O)c4c3C2=O)NC(=O)/C(C)=C\C=C/[C@H](C)[C@H](O)[C@@H](C)[C@@H](O)[C@@H](C)[C@H](OC(C)=O)[C@@H]1C,inactive,
CC[N+](CC)(CC)Cc1ccccc1,inactive,

# Source: PubChem BioAssay (Tox21)
